Results published in the supplement of paper PMC7411054.
Counter-ions that a name gives are not always drawn.

Experiments:
Experiment in all cases: phenotypically active (imaging signature differs from DMSO and reproducible) at any of 0.3-9 uM (binary (1 = active, 0 = inactive)); higher = active
Conditions in all cases: treatment time: 24 h
A549-ACTB-RAB5A = system: A549-ACTB-RAB5A
How it was run: (§1)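 Phenotypic activity depended on meeting both a deviation and a reproducibility criterion. The fifteen gene-edited A549, HepG2 and WPMY1 reporter lines were treated at 0.3, 1, 3 or 9 µM for 24 h, four wells each, then imaged live with features normalised to solvent control wells. Deviation required ≥3 of 4 wells past the 95th percentile of control Euclidean distances, and reproducibility a median replicate Pearson correlation above the 95th percentile of non-replicates.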

A549-CANX-COX4 = system: A549-CANX-COX4
How it was run: as §1

A549-GM130-SQSTM1 = system: A549-GM130-SQSTM1
How it was run: as §1

A549-TP53BP1-CLTA = system: A549-TP53BP1-CLTA
How it was run: as §1

A549-TUBA1B-RELA = system: A549-TUBA1B-RELA
How it was run: as §1

HepG2-ACTB-RAB5A = system: HepG2-ACTB-RAB5A
How it was run: as §1

HepG2-CANX-COX4 = system: HepG2-CANX-COX4
How it was run: as §1

HepG2-GM130-SQSTM1 = system: HepG2-GM130-SQSTM1
How it was run: as §1

HepG2-TP53BP1-CLTA = system: HepG2-TP53BP1-CLTA
How it was run: as §1

HepG2-TUBA1B-RELA = system: HepG2-TUBA1B-RELA
How it was run: as §1

WPMY1-ACTB-RAB5A = system: WPMY1-ACTB-RAB5A
How it was run: as §1

WPMY1-CANX-COX4 = system: WPMY1-CANX-COX4
How it was run: as §1

WPMY1-GM130-SQSTM1 = system: WPMY1-GM130-SQSTM1
How it was run: as §1

WPMY1-TP53BP1-CLTA = system: WPMY1-TP53BP1-CLTA
How it was run: as §1

WPMY1-TUBA1B-RELA = system: WPMY1-TUBA1B-RELA
How it was run: as §1

Measured: phenotypically active

COc1cc2c(NC3CCN(C)CC3)nc(N3CCCN(C)CC3)nc2cc1OCCCN(C)C
inactive: A549-ACTB-RAB5A 0 | A549-CANX-COX4 0 | A549-GM130-SQSTM1 0 | A549-TP53BP1-CLTA 0 | A549-TUBA1B-RELA 0 | HepG2-ACTB-RAB5A 0 | HepG2-CANX-COX4 0 | HepG2-GM130-SQSTM1 0 | HepG2-TP53BP1-CLTA 0 | HepG2-TUBA1B-RELA 0 | WPMY1-ACTB-RAB5A 0 | WPMY1-CANX-COX4 0 | WPMY1-GM130-SQSTM1 0 | WPMY1-TP53BP1-CLTA 0 | WPMY1-TUBA1B-RELA 0

COc1ccc2c(c1)N(C(C)=O)[C@H]1[C@@H]3CO[C@H](C)[C@@H]4CN5CC[C@]21[C@@H]5C[C@H]34 [Strychnospermine]
inactive: A549-ACTB-RAB5A 0 | A549-CANX-COX4 0 | A549-GM130-SQSTM1 0 | A549-TP53BP1-CLTA 0 | A549-TUBA1B-RELA 0 | HepG2-ACTB-RAB5A 0 | HepG2-CANX-COX4 0 | HepG2-GM130-SQSTM1 0 | HepG2-TP53BP1-CLTA 0 | HepG2-TUBA1B-RELA 0 | WPMY1-ACTB-RAB5A 0 | WPMY1-CANX-COX4 0 | WPMY1-GM130-SQSTM1 0 | WPMY1-TP53BP1-CLTA 0 | WPMY1-TUBA1B-RELA 0

CCOC(=O)C1=C(C)NC(=S)N[C@H]1c1cccc(O)c1 [Monastrol]
inactive: A549-ACTB-RAB5A 0 | A549-CANX-COX4 0 | A549-GM130-SQSTM1 0 | A549-TP53BP1-CLTA 0 | A549-TUBA1B-RELA 0 | HepG2-ACTB-RAB5A 0 | HepG2-CANX-COX4 0 | HepG2-GM130-SQSTM1 0 | HepG2-TP53BP1-CLTA 0 | HepG2-TUBA1B-RELA 0 | WPMY1-ACTB-RAB5A 0 | WPMY1-CANX-COX4 0 | WPMY1-GM130-SQSTM1 0 | WPMY1-TP53BP1-CLTA 0 | WPMY1-TUBA1B-RELA 0

C=CCc1ccccc1OC[C@@H](O)CNC(C)C [Alprenolol hydrochloride]
inactive: A549-ACTB-RAB5A 0 | A549-CANX-COX4 0 | A549-GM130-SQSTM1 0 | A549-TP53BP1-CLTA 0 | A549-TUBA1B-RELA 0 | HepG2-ACTB-RAB5A 0 | HepG2-CANX-COX4 0 | HepG2-GM130-SQSTM1 0 | HepG2-TP53BP1-CLTA 0 | HepG2-TUBA1B-RELA 0 | WPMY1-ACTB-RAB5A 0 | WPMY1-CANX-COX4 0 | WPMY1-GM130-SQSTM1 0 | WPMY1-TP53BP1-CLTA 0 | WPMY1-TUBA1B-RELA 0

CN(C)c1nc(N(C)C)nc(N(C)C)n1 [altretamine]
inactive: A549-ACTB-RAB5A 0 | A549-CANX-COX4 0 | A549-GM130-SQSTM1 0 | A549-TP53BP1-CLTA 0 | A549-TUBA1B-RELA 0 | HepG2-ACTB-RAB5A 0 | HepG2-CANX-COX4 0 | HepG2-GM130-SQSTM1 0 | HepG2-TP53BP1-CLTA 0 | HepG2-TUBA1B-RELA 0 | WPMY1-ACTB-RAB5A 0 | WPMY1-CANX-COX4 0 | WPMY1-GM130-SQSTM1 0 | WPMY1-TP53BP1-CLTA 0 | WPMY1-TUBA1B-RELA 0

C#CCN(C)Cc1ccccc1 [pargyline]
inactive: A549-ACTB-RAB5A 0 | A549-CANX-COX4 0 | A549-GM130-SQSTM1 0 | A549-TP53BP1-CLTA 0 | A549-TUBA1B-RELA 0 | HepG2-ACTB-RAB5A 0 | HepG2-CANX-COX4 0 | HepG2-GM130-SQSTM1 0 | HepG2-TP53BP1-CLTA 0 | HepG2-TUBA1B-RELA 0 | WPMY1-ACTB-RAB5A 0 | WPMY1-CANX-COX4 0 | WPMY1-GM130-SQSTM1 0 | WPMY1-TP53BP1-CLTA 0 | WPMY1-TUBA1B-RELA 0

O=[N+]([O-])c1c(Nc2cc(F)cc(Cl)c2)ccc2nonc12
inactive: A549-ACTB-RAB5A 0 | A549-CANX-COX4 0 | A549-GM130-SQSTM1 0 | A549-TP53BP1-CLTA 0 | A549-TUBA1B-RELA 0 | HepG2-ACTB-RAB5A 0 | HepG2-CANX-COX4 0 | HepG2-GM130-SQSTM1 0 | HepG2-TP53BP1-CLTA 0 | HepG2-TUBA1B-RELA 0 | WPMY1-ACTB-RAB5A 0 | WPMY1-CANX-COX4 0 | WPMY1-GM130-SQSTM1 0 | WPMY1-TP53BP1-CLTA 0 | WPMY1-TUBA1B-RELA 0

Cc1ccc(-c2c(-c3nn(C)c4ncnc(N5CC[C@H](N6CCCCC6)C5)c34)cnn2C)cc1
inactive: A549-ACTB-RAB5A 0 | A549-CANX-COX4 0 | A549-GM130-SQSTM1 0 | A549-TP53BP1-CLTA 0 | A549-TUBA1B-RELA 0 | HepG2-ACTB-RAB5A 0 | HepG2-CANX-COX4 0 | HepG2-GM130-SQSTM1 0 | HepG2-TP53BP1-CLTA 0 | HepG2-TUBA1B-RELA 0 | WPMY1-ACTB-RAB5A 0 | WPMY1-CANX-COX4 0 | WPMY1-GM130-SQSTM1 0 | WPMY1-TP53BP1-CLTA 0 | WPMY1-TUBA1B-RELA 0

Cc1ccc(-c2csc3ncnc(SCCC(=O)O)c23)cc1
inactive: A549-ACTB-RAB5A 0 | A549-CANX-COX4 0 | A549-GM130-SQSTM1 0 | A549-TP53BP1-CLTA 0 | A549-TUBA1B-RELA 0 | HepG2-ACTB-RAB5A 0 | HepG2-CANX-COX4 0 | HepG2-GM130-SQSTM1 0 | HepG2-TP53BP1-CLTA 0 | HepG2-TUBA1B-RELA 0 | WPMY1-ACTB-RAB5A 0 | WPMY1-CANX-COX4 0 | WPMY1-GM130-SQSTM1 0 | WPMY1-TP53BP1-CLTA 0 | WPMY1-TUBA1B-RELA 0

OC[C@H]1NC[C@H](O)[C@@H](O)[C@@H]1O [1-Deoxynojirimycin]
inactive: A549-ACTB-RAB5A 0 | A549-CANX-COX4 0 | A549-GM130-SQSTM1 0 | A549-TP53BP1-CLTA 0 | A549-TUBA1B-RELA 0 | HepG2-ACTB-RAB5A 0 | HepG2-CANX-COX4 0 | HepG2-GM130-SQSTM1 0 | HepG2-TP53BP1-CLTA 0 | HepG2-TUBA1B-RELA 0 | WPMY1-ACTB-RAB5A 0 | WPMY1-CANX-COX4 0 | WPMY1-GM130-SQSTM1 0 | WPMY1-TP53BP1-CLTA 0 | WPMY1-TUBA1B-RELA 0

COc1ccc2c3c([nH]c2c1)[C@H]1C[C@H]2[C@H](C[C@@H](O)[C@H](OC)[C@H]2C(=O)O)CN1CC3 [Reserpinic acid hydrochloride]
inactive: A549-ACTB-RAB5A 0 | A549-CANX-COX4 0 | A549-GM130-SQSTM1 0 | A549-TP53BP1-CLTA 0 | A549-TUBA1B-RELA 0 | HepG2-ACTB-RAB5A 0 | HepG2-CANX-COX4 0 | HepG2-GM130-SQSTM1 0 | HepG2-TP53BP1-CLTA 0 | HepG2-TUBA1B-RELA 0 | WPMY1-ACTB-RAB5A 0 | WPMY1-CANX-COX4 0 | WPMY1-GM130-SQSTM1 0 | WPMY1-TP53BP1-CLTA 0 | WPMY1-TUBA1B-RELA 0

OCC(CO)N[C@H]1C[C@](O)(CO)[C@@H](O)[C@H](O)[C@H]1O [Voglibose]
inactive: A549-ACTB-RAB5A 0 | A549-CANX-COX4 0 | A549-GM130-SQSTM1 0 | A549-TP53BP1-CLTA 0 | A549-TUBA1B-RELA 0 | HepG2-ACTB-RAB5A 0 | HepG2-CANX-COX4 0 | HepG2-GM130-SQSTM1 0 | HepG2-TP53BP1-CLTA 0 | HepG2-TUBA1B-RELA 0 | WPMY1-ACTB-RAB5A 0 | WPMY1-CANX-COX4 0 | WPMY1-GM130-SQSTM1 0 | WPMY1-TP53BP1-CLTA 0 | WPMY1-TUBA1B-RELA 0
